Source: PubChem BioAssay (NCI)
About 79,000 compounds went through this panel and 15% of them were active in at least one assay; those are over-represented in the sample as a whole. Active and inactive are the calls of the source. Cut-off read from the data, not from the text of the source: active = growth inhibition above about 70%; inactive = the rest.

How the values were obtained:
[1] = NCI Yeast Anticancer Drug Screen. Data for the rad52 strain (AID 147);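 note: 0% = growth of vehicle-treated control cultures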; conditions: S. cerevisiae rad52 mutant growth inhibition, stronger effect = higher value
Outline: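 Growth of repair-deficient yeast cells was compared between compound-treated and vehicle-treated cultures to give percent inhibition.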

[2] = NCI Yeast Anticancer Drug Screen. Data for the wt1 strain (AID 149);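 note: 0% = growth of vehicle-treated wt1 cultures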; conditions: S. cerevisiae wt1 strain (SPY 50644) growth inhibition, stronger effect = higher value
Outline: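 Compounds are added to wt1 yeast cultures. Growth is then measured. Inhibition is expressed relative to vehicle-treated controls.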

[3] = NCI Yeast Anticancer Drug Screen. Data for the rad50EPP+ strain (AID 151);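 note: 0% = growth of vehicle-treated control cultures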; conditions: S. cerevisiae rad50 mutant strain, stronger effect = higher value
Outline: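 Measured: growth inhibition of rad50EPP+ yeast. Reference: vehicle-treated controls. Screen uses strains with defined genetic alterations in DNA damage repair or cell cycle control.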

[4] = NCI Yeast Anticancer Drug Screen. Data for the mgt1 strain (AID 153); conditions: S. cerevisiae mgt1 mutant growth inhibition, stronger effect = higher value
Outline: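 Compounds were applied to mgt1 mutant yeast, and growth was then compared against vehicle-treated control cultures to give percent inhibition.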

[5] = NCI Yeast Anticancer Drug Screen. Data for the rad50 strain (AID 155);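 note: 0% = growth of vehicle-only cultures of the same strain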; conditions: S. cerevisiae rad50 strain growth inhibition, stronger effect = higher value
Outline: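 Inhibition values express reduced yeast growth in compound-treated cultures relative to vehicle-treated controls.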

[6] = NCI Yeast Anticancer Drug Screen. Data for the mec2-1 strain (AID 157); conditions: S. cerevisiae mec2-1 strain, stronger effect = higher value
Outline: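 Compounds were applied to mec2-1 yeast cells. Their growth was then compared with that of vehicle-treated cultures to give growth inhibition.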

[7] = NCI Yeast Anticancer Drug Screen. Data for the rad14 strain (AID 159);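 note: 0% = growth of vehicle-treated control cultures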; conditions: S. cerevisiae rad14 strain growth inhibition, stronger effect = higher value
Outline: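 A mutant yeast strain defective in DNA damage repair is treated with compound; inhibition of its growth is scored against untreated, vehicle-exposed cultures.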

[8] = NCI Yeast Anticancer Drug Screen. Data for the sgs1 mgt1 strain (AID 161);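 note: 0% = growth of cultures given vehicle only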; conditions: S. cerevisiae sgs1 mgt1 strain, stronger effect = higher value
Outline: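 Growth of a repair-deficient yeast mutant was monitored after compound treatment and expressed as inhibition relative to vehicle-treated cultures.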

[9] = NCI Yeast Anticancer Drug Screen. Data for the CLN2oe strain (AID 163);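 note: 0% = growth of vehicle-only control cultures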; conditions: S. cerevisiae CLN2oe strain, stronger effect = higher value
Outline: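 Cells of an engineered yeast line with disturbed cell-cycle regulation are treated with compound. Inhibition of growth is then calculated relative to the vehicle-treated reference.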

[10] = NCI Yeast Anticancer Drug Screen. Data for the cln2 rad14 strain (AID 165);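 note: 0% = growth equal to vehicle treated cultures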; conditions: S. cerevisiae cln2 rad14 strain, stronger effect = higher value
Outline: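 Strain: cln2 rad14 yeast, altered in cell cycle control and DNA damage repair. Read-out: growth inhibition vs vehicle.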

[11] = NCI Yeast Anticancer Drug Screen. Data for the bub3 strain (AID 167); conditions: S. cerevisiae bub3 mutant strain, stronger effect = higher value
Outline: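 Steps: expose the mutant yeast strain to compound; grow alongside vehicle-treated cultures; measure growth; express inhibition against the vehicle cultures.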

[12] = NCI Yeast Anticancer Drug Screen. Data for the wt2 strain (AID 169);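 note: 0% = growth of vehicle-treated yeast cultures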; conditions: S. cerevisiae wt2 strain growth inhibition, stronger effect = higher value
Outline: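 Growth of compound-treated yeast is measured and expressed as inhibition relative to vehicle-only controls.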

[13] = NCI Yeast Anticancer Drug Screen. Data for the mlh1 strain (AID 171);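 note: 0% = growth of vehicle-treated control cultures of the same strain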; conditions: S. cerevisiae mlh1 strain growth inhibition, stronger effect = higher value
Outline: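 Test agents were incubated with yeast bearing a defined DNA damage repair or cell cycle control alteration; values are growth inhibition normalised to vehicle-treated cultures.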

[14] = NCI Yeast Anticancer Drug Screen. Data for the sgs1 strain (AID 173);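 note: 0% = growth of vehicle-only control cultures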; conditions: S. cerevisiae sgs1 mutant, stronger effect = higher value
Outline: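 Strain with an altered DNA repair or cell cycle pathway exposed to compound. Growth then measured. Value = inhibition versus vehicle control.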

[15] = NCI Yeast Anticancer Drug Screen. Data for the mlh1 rad18 strain (AID 175); conditions: S. cerevisiae mlh1 rad18 strain growth inhibition, stronger effect = higher value
Outline: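 A repair-deficient yeast strain is exposed to test compound, and growth is scored relative to vehicle-treated controls.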

[16] = NCI Yeast Anticancer Drug Screen. Data for the rad18 strain (AID 177); conditions: S. cerevisiae rad18 mutant growth inhibition, stronger effect = higher value
Outline: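 DNA-repair-defective yeast; compound treatment; growth inhibition scored against vehicle.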

[17] = at 5.0 µM (retest, dose inferred, filed as 0.5)
[18] = at 50.0 µM (retest, dose inferred, filed as 5.0)

Measured: growth inhibition

COc1cc(C2C3=C(COC3=O)Oc3cc4c(cc32)OCO4)cc(OC)c1O (stereo not drawn)
inactive: [2]; at 1.2 µM 1% | [2]; at 3.7 µM 2% | [2]; at 11.0 µM 3% | [2]; at 33.0 µM 6% | [2]; at 100.0 µM 8% | [3]; at 1.2 µM -2% | [3]; at 3.7 µM 0% | [3]; at 11.0 µM 1% | [3]; at 33.0 µM -3% | [3]; at 100.0 µM 0% | [4]; at 1.2 µM 0% | [4]; at 3.7 µM -2% | [4]; at 11.0 µM 15% | [4]; at 33.0 µM -2% | [4]; at 100.0 µM 7% | [5]; [17] 14% | [6]; at 1.2 µM 12% | [6]; at 3.7 µM 7% | [6]; [17] -24% | [6]; at 11.0 µM 18% | [6]; at 33.0 µM 25% | [6]; [18] 39% | [6]; at 50.0 µM 59.1% | [6]; at 100.0 µM 29% | [7]; at 1.2 µM 5% | [7]; at 3.7 µM 5% | [7]; at 11.0 µM 16% | [7]; at 33.0 µM 12% | [7]; at 100.0 µM 15% | [8]; [17] -3% | [8]; [18] 47% | [8]; at 50.0 µM 36.7% | [9]; at 1.2 µM 0% | [9]; at 3.7 µM -3% | [9]; at 11.0 µM 5% | [9]; at 33.0 µM 17% | [9]; at 100.0 µM 21% | [10]; [17] 8% | [10]; [18] 51% | [10]; at 50.0 µM 55.1% | [11]; at 1.2 µM 1% | [11]; at 3.7 µM -1% | [11]; [17] -18% | [11]; at 11.0 µM 14% | [11]; at 33.0 µM 10% | [11]; [18] 9% | [11]; at 50.0 µM 23.3% | [11]; at 100.0 µM 13% | [12]; at 1.2 µM 2% | [12]; at 3.7 µM 1% | [12]; at 11.0 µM 5% | [12]; at 33.0 µM 6% | [12]; at 100.0 µM 8% | [13]; at 1.2 µM 3% | [13]; at 3.7 µM 0% | [13]; at 11.0 µM 8% | [13]; at 33.0 µM 10% | [13]; at 100.0 µM 10% | [14]; at 1.2 µM 13% | [14]; at 3.7 µM 10% | [14]; at 11.0 µM 22% | [14]; at 33.0 µM 26% | [14]; at 100.0 µM 28% | [15]; [17] -10% | [15]; [18] 58% | [16]; at 1.2 µM 11% | [16]; at 3.7 µM 11% | [16]; at 11.0 µM 19% | [16]; at 33.0 µM 9% | [16]; at 100.0 µM 24%
active: [1]; at 1.2 µM 90% | [1]; at 3.7 µM 86% | [1]; at 11.0 µM 93% | [1]; at 33.0 µM 93% | [1]; at 100.0 µM 94% | [5]; at 1.2 µM 88% | [5]; at 3.7 µM 88% | [5]; at 11.0 µM 92% | [5]; at 33.0 µM 92% | [5]; [18] 97% | [5]; at 50.0 µM 70% | [5]; at 100.0 µM 93% | [15]; at 50.0 µM 72.7%

CC(C)(N=Nc1ccc(Cl)cc1)[N+](=O)[O-]
inactive: [1]; at 1.2 µM 17% | [1]; at 3.7 µM 27% | [2]; at 1.2 µM 10% | [2]; at 3.7 µM 12% | [2]; at 11.0 µM 68% | [3]; at 1.2 µM 13% | [3]; at 3.7 µM 17% | [3]; at 11.0 µM 60% | [4]; at 1.2 µM 12% | [4]; at 3.7 µM 22% | [5]; at 1.2 µM 15% | [5]; at 3.7 µM 35% | [5]; [17] 47% | [6]; at 1.2 µM -1% | [6]; at 3.7 µM 9% | [6]; [17] 28% | [6]; at 11.0 µM 64% | [7]; at 1.2 µM 16% | [7]; at 3.7 µM 21% | [8]; [17] 35% | [9]; at 1.2 µM 14% | [9]; at 3.7 µM 19% | [10]; [17] -1% | [11]; at 1.2 µM 19% | [11]; at 3.7 µM 18% | [11]; [17] 27%
active: [1]; at 11.0 µM 90% | [1]; at 33.0 µM 97% | [1]; at 100.0 µM 97% | [2]; at 33.0 µM 98% | [2]; at 100.0 µM 98% | [3]; at 33.0 µM 90% | [3]; at 100.0 µM 96% | [4]; at 11.0 µM 79% | [4]; at 33.0 µM 98% | [4]; at 100.0 µM 99% | [5]; at 11.0 µM 93% | [5]; at 33.0 µM 98% | [5]; [18] 98% | [5]; at 50.0 µM 99% | [5]; at 100.0 µM 98% | [6]; at 33.0 µM 98% | [6]; [18] 99% | [6]; at 50.0 µM 98.9% | [6]; at 100.0 µM 98% | [7]; at 11.0 µM 76% | [7]; at 33.0 µM 97% | [7]; at 100.0 µM 97% | [8]; [18] 98% | [8]; at 50.0 µM 98.7% | [9]; at 11.0 µM 83% | [9]; at 33.0 µM 97% | [9]; at 100.0 µM 98% | [10]; [18] 98% | [10]; at 50.0 µM 98.5% | [11]; at 11.0 µM 82% | [11]; at 33.0 µM 97% | [11]; [18] 99% | [11]; at 50.0 µM 99% | [11]; at 100.0 µM 98%
